RGS4-Gao reg: modulators of RGS4 binding to Galphao, primary screen, biochemical, multiplexed bead flow cytometry. Guanine nucleotide-binding protein G(o) subunit alpha (Homo sapiens), P09471. actives lie on both sides. binding response (% of control), % at 10 µM. 0.33% of 220,000 active. AID 1415, 2008; in the data active = binding response below about 49% or above about 150%; inactive = in between;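 note: fluorescent Galphao activated with aluminum fluoride binding bead-coupled RGS4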
RGS7-Gao: RGS7-Galphao binding modulators, primary screen, biochemical, multiplexed bead flow cytometry. actives lie on both sides. binding response (% of control), % at 10 µM. 0.35% of 220,000 active; in the data active = binding response below about 49% or above about 150%; inconclusive = no clear call, values can overlap the other calls; inactive = in between;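 note: fluorescent Galphao held in activated GDP-AlF4 state binding bead-coupled RGS7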
GSH fluor: compound fluorescence on glutathione beads, profiling panel, artefact control, biophysical, 488/530 nm, flow cytometry | fluorescence (KMESF) at 10 µM | GSH beads flow cytometry, compound fluorescence 488/530 nm; active compounds read high | AID 1776, 2009 | 0.25% of 190,000 active; in the data active = fluorescence above about 89;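 note: glutathione beads carrying GST-tagged Bcl family fusion proteins plus one bare bead set; values are compound well signal with DMSO vehicle wells as background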
RGS8-Gao reg: RGS8-Galphao binding modulators, primary screen, biochemical, multiplexed bead flow cytometry; Guanine nucleotide-binding protein G(o) subunit alpha (Homo sapiens), P09471; actives lie on both sides; response (percent of control binding), % at 10 µM; 0.34% of 220,000 active; AID 1423, 2008; in the data active = response below about 60% or above about 140%; inactive = in between;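 note: Galphao activated as the GDP aluminium fluoride complex binding bead-coupled RGS8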
RGS16-Gao HTS: modulators of RGS16 binding to Galphao, primary screen, biochemical, human proteins, multiplexed bead flow cytometry; Regulator of G-protein signaling 16 (Homo sapiens) + Guanine nucleotide-binding protein …; bead-based flow cytometry RGS16-Galphao binding, fluorescence; actives lie on both sides; binding response (% of control), % at 10 µM; 0.38% of 220,000 active; call rule not given here;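 note: Galphao activated by GDP with aluminum fluoride before binding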
Target sequence (O15492 whole entry, looked up): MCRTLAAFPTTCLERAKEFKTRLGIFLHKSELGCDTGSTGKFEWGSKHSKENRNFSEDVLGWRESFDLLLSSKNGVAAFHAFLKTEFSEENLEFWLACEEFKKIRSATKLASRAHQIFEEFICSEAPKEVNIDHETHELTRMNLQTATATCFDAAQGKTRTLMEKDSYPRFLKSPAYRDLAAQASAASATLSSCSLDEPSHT
Target sequence (P09471 whole entry, looked up): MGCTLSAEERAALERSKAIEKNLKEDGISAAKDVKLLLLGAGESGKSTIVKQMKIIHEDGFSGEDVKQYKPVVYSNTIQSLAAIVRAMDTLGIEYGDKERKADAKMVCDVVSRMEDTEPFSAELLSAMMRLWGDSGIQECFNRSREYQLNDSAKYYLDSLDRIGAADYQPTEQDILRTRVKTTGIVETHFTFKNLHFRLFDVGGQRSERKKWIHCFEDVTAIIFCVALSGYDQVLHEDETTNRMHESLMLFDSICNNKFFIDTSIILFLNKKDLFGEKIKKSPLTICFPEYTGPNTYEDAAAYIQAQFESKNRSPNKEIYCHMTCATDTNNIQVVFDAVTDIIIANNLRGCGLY
Avidin fluor: green autofluorescence of compounds with avidin beads – biophysical, 488/530 nm, flow cytometry, artefact control, profiling panel. compound fluorescence 488/530 nm; active compounds read high. 0.38% of 220,000 active. fluorescence (KMESF) at 10 µM; in the data active = fluorescence above about 47
* hit, by the source's call; ? = inconclusive; . = no result shown. Compounds with a hit are over-represented: about 1.2% of the library has one in this group of screens.

SMILES	RGS4-Gao reg	RGS7-Gao	GSH fluor	RGS8-Gao reg	RGS16-Gao HTS	Avidin fluor
COc1ccc(OS(=O)(=O)c2c(C)noc2C)cc1	99.1	?	.	98.3	99.8	10
CCOC(=O)c1[nH]c2ccccc2c1NC(=O)CCN1CCN(C(=O)OCC)CC1	111.6	135.6	36	99.2	97.7	132*
CCCN1C(=O)c2ccc(C(=O)Nc3cc(C)on3)cc2C1=O	99.5	98.6	17	101.6	102.4	9
N#CC1=C(N)Oc2c(ccc3cccnc23)C1c1ccccc1 (stereo unspecified)	103.1	?	.	105.5	104.0	6
COc1ccc(OC)c(C2C=C(c3ccc(C)c(C)c3)Nc3nnnn32)c1 (stereo unspecified)	106.4	112.3	53	101.7	102.1	51*
O=C(COC(=O)c1ccc(CO)cc1)NCc1cccs1	99.6	98.4	6	101.0	103.9	2
O=C(CN1CCN(c2ccccn2)CC1)Nc1ccc(OCc2ccccc2)cc1	105.3	119.6	21	101.5	109.9	63*
CCc1c(C(=O)NNC(=S)NC2CCCCC2)csc1C	98.2	?	15	100.7	100.1	8
Cc1oc(C)c2c(=O)ccc3c(c12)OC(N)=C(C#N)C3c1ccccc1Cl (stereo unspecified)	101.6	97.1	138*	101.9	101.3	23
CCC(CO)NCc1ccc(OC2CCCC2)cc1 (stereo unspecified)	99.3	102.8	140*	103.6	100.0	4
O=C(Cn1[nH]c(=O)c2ccccc2c1=O)Nc1ccc2c(c1)CCC2	102.4	99.7	270*	99.9	105.2	8
O=C(CSc1nnnn1C1CCCC1)Nc1ccc(F)cc1	109.4	129.1	37	107.3	108.0	89*
CCCn1c(N2CCOCC2)nc2c1c(=O)[nH]c(=O)n2C	105.0	119.1	36	96.2	96.9	60*
COc1ccc(NC(=O)c2cncc(Br)c2)cc1S(N)(=O)=O	95.6	90.2	13	97.4	99.0	12
COc1cccc(OC)c1C(=O)Nc1nc2ccc([N+](=O)[O-])cc2s1	98.1	95.3	10	100.4	102.4	11
Oc1ccc(C=Nc2ccc3ncccc3c2)c(O)c1	105.9	117.2	17	100.2	104.8	69*
Cc1sc2ncn(CC(=O)NCCCC(=O)N3CCN(c4ncccn4)CC3)c(=O)c2c1C	116.9	135.2	5	102.1	135.9	52*
COc1cc(-c2nnc(SCC(=O)N(C)C3CCS(=O)(=O)C3)o2)cc(OC)c1OC (stereo unspecified)	102.3	99.1	16	103.9	104.0	24
CCn1c(SCC(=O)Nc2ccc(-c3nc4ccc(C)cc4s3)cc2)nnc1-c1ccccc1	115.4	111.7	24	103.6	393.1	256*
Cc1sc2ncn(CC(=O)NCCCC(=O)N3CCN(c4ccccn4)CC3)c(=O)c2c1C	96.1	99.5	14	98.2	99.2	10
O=c1oc2cc(O)ccc2cc1-c1nc2c(s1)CCc1ccccc1-2	98.7	97.2	159*	98.2	104.7	5
O=C(CSc1cn(CCNC(=O)c2ccc3ccccc3c2)c2ccccc12)NCc1ccco1	102.1	102.4	26	101.0	106.9	7
CC(=O)Nc1ccc2c(c1)C(=O)c1ccccc1C2=O	106.2	113.9	27	101.4	100.7	59*
CCCn1c(N2CCN(C)CC2)nc2c1c(=O)[nH]c(=O)n2C	105.5	100.7	19	101.9	99.2	11
C=CCNC(=O)CCCc1ccccc1	101.1	113.7	22	101.2	100.4	52*
COc1ccc(N(C(=O)Cn2nnc3ccccc32)C(C(=O)NCc2ccco2)c2ccc(C)o2)cc1 (stereo unspecified)	98.6	101.9	252*	100.4	84.8	6
